# TRPV1 potentiator: enhances activation of the human vanilloid receptor TRPV1; 0.02% of 320,000 active; TRPV1-expressing cells, Fluo-8 calcium influx, capsaicin EC20 potentiation; Q8NER1; potentiation, % at 8.33 µM; AID 540277; in the data active = potentiation above about 80%; also: 0% is about no effect
# Target sequence (Q8NER1 whole entry, looked up): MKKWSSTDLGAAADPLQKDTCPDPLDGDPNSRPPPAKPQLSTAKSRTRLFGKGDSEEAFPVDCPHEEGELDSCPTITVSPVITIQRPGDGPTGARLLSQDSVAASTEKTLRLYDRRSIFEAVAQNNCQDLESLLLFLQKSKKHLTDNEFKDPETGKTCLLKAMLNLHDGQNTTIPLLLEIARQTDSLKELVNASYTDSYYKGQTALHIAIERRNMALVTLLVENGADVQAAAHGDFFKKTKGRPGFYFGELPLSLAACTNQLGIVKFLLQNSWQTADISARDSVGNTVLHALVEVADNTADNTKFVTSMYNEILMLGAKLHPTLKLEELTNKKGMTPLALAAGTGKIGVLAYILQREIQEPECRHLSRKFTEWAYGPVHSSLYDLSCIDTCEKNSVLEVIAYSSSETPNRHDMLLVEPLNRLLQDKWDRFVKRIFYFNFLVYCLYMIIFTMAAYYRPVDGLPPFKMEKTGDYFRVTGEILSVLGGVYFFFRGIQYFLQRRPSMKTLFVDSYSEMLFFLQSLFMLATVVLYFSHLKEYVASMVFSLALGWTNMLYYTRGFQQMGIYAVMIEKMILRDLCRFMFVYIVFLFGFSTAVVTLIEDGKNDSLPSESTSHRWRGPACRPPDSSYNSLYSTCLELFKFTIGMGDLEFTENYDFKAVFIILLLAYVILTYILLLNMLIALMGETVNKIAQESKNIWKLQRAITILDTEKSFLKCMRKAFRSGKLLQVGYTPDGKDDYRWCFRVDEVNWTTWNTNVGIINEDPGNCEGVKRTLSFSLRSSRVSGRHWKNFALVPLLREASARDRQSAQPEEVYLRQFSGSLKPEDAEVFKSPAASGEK
#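 Cells expressing TRPV1 were dye-loaded with Fluo-8 and read kinetically: 10 s baseline, 3 min after compound (agonist portion), then 2 min after EC20 capsaicin (allosteric enhancer portion). Calcium-bound dye fluorescence at 480/520 nm.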
# D1 antagonist: blocks dopamine activation of the human D1 receptor. 3.2% of 360,000 active. HEK293 TREx D1 cells, calcium flux, dopamine EC80; hits give low values. AID 504652. activity change, negative = inhibition, % at 10 µM; in the data active = activity change below about -30%; also: % is scaled to controls: 0 for no effect and ±100 for the full control effect
#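 After overnight tetracycline induction at 30 C, force-coupled D1 HEK293 cells took up a no-wash calcium dye at room temperature. Compounds were added and monitored 180 s, and the response to EC80 dopamine was then recorded.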
# D1 agonist: agonists of human D1 dopamine receptor; activation, % at 2 µM; 1% of 360,000 active; P21728; AID 504660; HEK293 T-REx D1 cells, calcium flux, agonist mode; in the data active = activation above about 30%; also: 0% is about no effect
#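 Inducible HEK293 T-REx D1 cells, force-coupled to calcium signalling, were plated at 4000 cells/well with tetracycline and held overnight at 30 C. After no-wash calcium dye loading, compound-evoked calcium rise over 180 s flagged agonists.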
# D1 PAM: potentiators of human D1 dopamine receptor; P21728; HEK293 TREx D1 cells, calcium flux, dopamine EC20 potentiation; potentiation, % at 10 µM; 0.036% of 360,000 active; in the data active = potentiation above about 30%; also: 0% is about no effect
# TRPV1 agonist: agonists of human vanilloid receptor 1 (TRPV1); 0.19% of 320,000 active; activation, % at 8.33 µM; Q8NER1; TRPV1-expressing cells, Fluo-8 calcium influx, agonist mode; in the data active = activation above about 80%; also: 0% is about no effect
#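 Fluo-8 calcium influx in TRPV1-expressing cells, kinetic read (ex 480/em 520 nm). Compound added and read 3 min for agonist activity, followed by capsaicin at EC20 final and 2 min further read for enhancement.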
# The depositor's hits bear a star; u = inconclusive; x = no result shown; ! = not confirmed by another sample. Only some compounds are listed: those with a hit (about 4.2% of all), similar ones and a draw of the others.
SMILES,TRPV1 potentiator,D1 antagonist,D1 agonist,D1 PAM,TRPV1 agonist
O=C(CSc1nnc(CNC(=O)c2ccccc2)o1)c1ccc(Cl)cc1,7.3,-43.2*,12.6,-6.8,2.2
Cc1ccc2c(c1)c(=O)c1ccccc1n2CCCC(=O)Nc1ccc(C)c(F)c1,x,-47.5*,6.7,-2.0,x
O=C(NCCc1ccc(Cl)cc1)c1cccn1-c1nnc(N2CCCCC2)s1,x,-7.1,1.8,4.4,x
COc1ccc(C2=NN(c3ccccc3)C(c3ccc(OC)c(OC)c3)C2)cc1 (stereo not given),11.6,2.1,4.5,3.3,-2.1
CC(C)(C)N1C(=O)c2ccc(C(=O)Nc3ccc(-c4nc5ccccc5[nH]4)cc3)cc2C1=O,-3.4,-13.7,3.6,0.2,1.3
COc1cc(CNCCN2CCOCC2)ccc1OCc1ccc(Cl)cc1,-8.9,-5.9,16.4,-2.5,9.1
O=C1NC2=C(C(=O)CCC2)C(c2ccc3ncccc3c2)N1 (stereo not given),-27.1,-39.6*,3.0,0.4,3.0
CCOC(=O)c1c(-c2ccccc2)csc1NC(=O)/C(C#N)=C/c1ccc(O)c(OC)c1,-3.1,-11.2,88.8*,4.3,22.1
COc1ccccc1CN1C[C@@H]2C[C@@H](c3ccc4nsnc4c3)N3CCC[C@@]23C1=O,3.5,-72.2*,0.3,-3.6,-4.5
Cc1cc(Nc2ccccc2)nc(NCc2ccccc2)n1,-22.7,-27.4,19.5,-9.8,u
O=C(Nc1cccc([N+](=O)[O-])c1)C1CCN(C(=O)Cc2ccccc2)CC1,-21.1,-30.3*,6.8,-2.5,27.8
Cc1cc(C)c(Nc2nc3ccccc3n3c(C)nnc23)c(C)c1,x,-0.8,2.1,-1.5,x
Cc1ccc(OCc2cc(C(=O)NCC(C)c3ccccc3)no2)cc1C (stereo not given),1.3,-30.7*,9.2,-9.0,22.3
Cn1c(Sc2ccc(Br)cc2)c(C=O)c2ccccc21,6.0,-63.3*,4.5,-7.7,1.6
COc1ccc2[nH]c3c(c2c1)CCN1C(=O)N([C@@H](C)C(=O)NCc2ccc(F)cc2)C(=O)[C@]31C,11.2,0.0,0.8,10.2,1.1
CSc1nc2sc3c(c2c(=O)n1-c1ccccc1)CCC(C(C)(C)C)C3 (stereo not given),x,-3.3,3.1,2.1,x
CCCCn1c(=O)c2oc3ccccc3c2n(Cc2cccc(F)c2)c1=O,x,3.6,0.8,-0.3,x
CC1(c2ccc(Cl)cc2)CC(C)(C)N(C(=O)c2cccc(F)c2)c2ccccc21 (stereo not given),x,14.8,-0.2,-0.6,x
CCCCCn1c(C(C)NC(=O)CCC)nc2ccccc21 (stereo not given),-8.4,-30.1*,0.2,-5.5,u
CCOc1ccccc1C(=O)NC1CCN(CC(=O)Nc2cc(OC)ccc2OC)CC1,-7.1,-30.9*,0.3,-11.3,12.3
Cc1ccc(NC(=O)C(=O)NCCN2CCN(C(=S)Nc3ccccc3)CC2)cc1,-0.7,-34.4*,4.4,-2.7,-1.2
Cc1cc(C)cc(NC(=O)C2CCN(c3cc(C)nc4c(-c5ccc(Cl)cc5)c(C)nn34)CC2)c1,x,6.0,0.5,1.8,x
O=C(COc1ccc(Cl)cc1)Nc1ccc2nc(SCC(=O)N3CCOCC3)sc2c1,x,-35.9*,10.7,-1.9,x
COc1ccc2c(n1)Sc1nc3ccccc3nc1N2,11.2,-24.2,261.6*,1.9,109.7*
COc1cccc(NC(=O)C(Cc2ccccc2)NS(=O)(=O)c2ccc3c(c2)oc(=O)n3C)c1 (stereo not given),x,-11.4,2.9,-2.4,x
SMILES,TRPV1 potentiator,D1 antagonist,D1 agonist,D1 PAM,TRPV1 agonist
COc1ccc(/C=C2\Oc3cc(OC(=O)N4CCOCC4)ccc3C2=O)c(OC)c1,x,-23.4,37.4*,-7.8,x
O=C(CCc1nc2ccccc2c(=O)[nH]1)OCc1ccc(-c2ccccc2)cc1,4.7,-38.9*,2.9,-3.0,0.1
Cc1ccccc1-c1noc(CSc2nnc(Cc3ccccc3)n2-c2ccc(F)cc2)n1,x,9.8,26.5,-0.5,x
Cc1csc(CNc2ncnc3ccc(-c4ccoc4)cc23)c1,11.9,-62.5*!,11.4,9.7,18.1
COc1ccc(CNC(=O)c2ccc3c(c2)CCN3S(=O)(=O)c2ccc(Cl)cc2)cc1,x,-4.8,4.7,0.3,x
C=CCn1c(SCC(=O)NC2CC2)nc2sc(CC)cc2c1=O,0.2,-16.0,1.7,-1.7,4.8
CCN1C(=S)N[C@@H](CCc2ccccc2)C(C(=O)OC)=C1C,9.6,-30.7*!,1.6,-4.0,-5.9
O=C(CCCN1CCN(c2ccccn2)CC1)c1ccc(F)cc1,-0.9,-73.9*,-0.7,-7.2,4.5
